KCNH2 3.1 block: KCNH2 3.1 (human) potassium channel inhibition; actives 0.95% (n = 340,000); activity change, % (tested at about 1.8 µM); U2OS KCNH2 3.1, thallium flux FluxOr; hits give low values;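 active = maximum activity change below -70%; inconclusive = maximum activity change from -70% to -50%; inactive = maximum activity change above -50%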;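 note: thallium influx rate constant from kinetic fluorescence after stimulation buffer; % is set by controls: 0 for no effect and ±100 for the full control effect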
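Steps: virus added to U2OS suspension (4 h, RT, dark); medium with 10% FBS added, cells plated, 37 C overnight; FluxOr/Red40 loading buffer 45 min RT; stimulation buffer, 2 min kinetic read; rate constant normalized.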
TRPV1 PAM: potentiators of human vanilloid receptor 1 (TRPV1); TRPV1-expressing cells, Fluo-8 calcium influx, capsaicin EC20 potentiation; potentiation, % at 8.33 µM; actives 0.02% (n = 320,000); AID 540277; in the data active = potentiation above about 80%; inconclusive = between about 30% and that limit; note: 0% is about no effect
Target sequence (Q8NER1 whole entry, looked up): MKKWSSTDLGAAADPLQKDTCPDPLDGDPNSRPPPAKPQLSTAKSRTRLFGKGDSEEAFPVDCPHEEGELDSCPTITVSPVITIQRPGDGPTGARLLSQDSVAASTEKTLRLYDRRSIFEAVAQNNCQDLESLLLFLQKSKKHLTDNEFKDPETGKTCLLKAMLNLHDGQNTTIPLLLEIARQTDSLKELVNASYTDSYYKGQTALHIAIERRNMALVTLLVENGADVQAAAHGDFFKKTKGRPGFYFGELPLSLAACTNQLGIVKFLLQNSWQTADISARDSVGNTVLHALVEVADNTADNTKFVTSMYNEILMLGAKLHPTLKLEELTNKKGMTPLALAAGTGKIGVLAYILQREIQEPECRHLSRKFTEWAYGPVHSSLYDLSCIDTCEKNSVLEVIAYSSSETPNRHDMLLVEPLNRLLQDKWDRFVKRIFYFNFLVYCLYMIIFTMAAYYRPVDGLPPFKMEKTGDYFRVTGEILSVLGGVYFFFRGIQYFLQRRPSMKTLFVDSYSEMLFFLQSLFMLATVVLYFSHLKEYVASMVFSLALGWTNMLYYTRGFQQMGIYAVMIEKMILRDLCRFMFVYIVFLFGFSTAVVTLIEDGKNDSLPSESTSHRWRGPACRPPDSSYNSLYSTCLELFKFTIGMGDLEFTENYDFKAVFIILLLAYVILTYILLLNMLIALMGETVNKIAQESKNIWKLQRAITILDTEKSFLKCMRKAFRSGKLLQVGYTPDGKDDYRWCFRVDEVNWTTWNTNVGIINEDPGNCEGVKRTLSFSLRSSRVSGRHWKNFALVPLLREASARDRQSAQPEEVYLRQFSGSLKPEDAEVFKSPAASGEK
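Cells expressing TRPV1 were dye-loaded with Fluo-8 and read kinetically: 10 s baseline, 3 min after compound (agonist portion), then 2 min after EC20 capsaicin (allosteric enhancer portion). Calcium-bound dye fluorescence at 480/520 nm.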
KCNH2 WT inh: blocks the wildtype human KCNH2 potassium channel; Q12809; U2OS, BacMam KCNH2, thallium flux FluxOr; hits give low values; activity change, % at 1.84 µM; actives 0.37% (n = 340,000); AID 720551;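 active = maximum activity change below -70%; inconclusive = maximum activity change between -70% and -50%; inactive = maximum activity change above -50%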; note: % is set by controls: 0 for no effect and ±100 for the full control effect
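U2OS cells were transduced with wild-type KCNH2 virus (2.03 x 10^8 / mL) for 4 h at room temperature, then cultured overnight at 37 C. Thallium flux was read with FluxOr dye. Rate constants were normalized to DMSO controls.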
TRPV1 agonist: activates the human vanilloid receptor TRPV1 | Q8NER1 | TRPV1-expressing cells, Fluo-8 calcium influx, agonist mode | activation, % at 8.33 µM | actives 0.19% (n = 320,000); in the data active = activation above about 80%; inconclusive = between about 30% and that limit; note: 0% is about no effect
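Cells expressing TRPV1 were dye-loaded with Fluo-8 and read kinetically: 10 s baseline, 3 min after compound (agonist portion), then 2 min after EC20 capsaicin (allosteric enhancer portion). Calcium-bound dye fluorescence at 480/520 nm.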
MBNL1 CUG block: inhibitors of human MBNL1 binding to CUG repeat RNA. Q9NR56. TR-FRET MBNL1-His/biotin-(CUG)12 binding, 665/545 ratio. Potency, µM (titrated, usually from 57.5 µM), for inactives: at the highest dose activity change, negative = inhibition, usual class: inhibitors. actives 0.036% (n = 280,000). AID 2675; active = well fitted inhibition curve with a large enough effect in the signal ratio, with a control signal flat, not every such curve was filed as active; inconclusive = small, poorly fitted or top-dose-only effect, or effect the other way, or a change in a side signal; inactive = no such curve, though single readings can be large or run the other way; the % refers to the signal ratio; note: potency is the fitted concentration of half-maximal effect; % is set by controls: 0 for no effect and ±100 for the full control effect
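His-tagged MBNL1 binding to biotinylated (CUG)12 RNA was measured by TR-FRET using terbium anti-His antibody (0.055 ng/ul final) and streptavidin-XL665 (5 nM final). Compounds were titrated 92 nM to 58 uM; 60 min at room temperature.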
An asterisk follows results filed as active; i = inactive; ? = inconclusive; · = no result shown. Rows were chosen to be rich in hits. Some 1.3% of all compounds tested hit in one or more screens of this group.

SMILES | KCNH2 3.1 block | TRPV1 PAM | KCNH2 WT inh | TRPV1 agonist | MBNL1 CUG block
C=CCn1c(SCCOc2ccc(OC)cc2)nnc1C(C)NC(=O)Cc1ccc(OC)cc1 (configuration not stated) | -101* | 9 | 6 | -6 | -10%
Nc1nc(-c2ccccc2)c(-c2ccccc2)n1N | -7 | 0 | -10 | 8 | 11%
COc1ccc(C)cc1N(CC(=O)NC1CCCC1)C(=O)Cn1nnc(-c2ccc(C)o2)n1 | -101* | -2 | 1 | 7 | -8%
Cc1ccc(/C([O-])=C(/C(=S)NCc2ccccc2)[n+]2cccc(CO)c2)cc1[N+](=O)[O-] | 2 | 0 | -74* | 6 | 15%
Oc1c(N=NC(=S)Nc2ccccc2F)c2ccccc2n1Cc1cccc(Cl)c1 | 8 | 7 | 5 | -4 | 1%
CCc1ccc(C(=O)C(C)OC(=O)c2nc3nc(C)cc(C)n3n2)cc1 (configuration not stated) | 0 | -9 | -5 | -3 | ·
Cc1nn(Cc2ccc(Cl)cc2)c(C)c1NC(=O)CCCn1nc([N+](=O)[O-])c(Cl)c1C | -18 | -12 | 21 | ? | 14%
Nc1ccccc1N=Cc1ccc(-c2cccc(Cl)c2)o1 | 2 | 1 | 6 | 117* | ·
CCc1nnc(NC(=O)CN2CCC(O)(c3ccccc3OC)CC2)s1 | 5 | 0 | -10 | 1 | 1%
Cn1cc(CN2CCC(n3nccc3NC(=O)c3ccccc3Cl)CC2)cn1 | -18 | -10 | 25 | -2 | 3%
CC1(C)CC(NCCN2CCN(C3=CC(=C(C#N)C#N)CC(C)(C)C3)CC2)=CC(=C(C#N)C#N)C1 | -18 | 7 | 0 | 9 | 3%
Cn1ccs/c1=N\C(=O)Nc1cccc(C(F)(F)F)c1 | 5 | -7 | 19 | ? | 4%
COc1ccc(CCNC(=O)c2ccc(S(=O)(=O)N3CCCCC3)cc2)cc1 | 2 | 11 | -4 | 3 | ·
Cc1ccc(S(=O)(=O)N2CCN(c3ccnc4cc(Cl)ccc34)CC2)cc1 | -102* | 4 | -36 | 2 | 14%
Cc1nn(CC(=O)OCCOc2ccc(Br)cc2)c(C)c1[N+](=O)[O-] | -73* | 1 | -15 | 0 | -3%
O=C(c1cc(COc2c(F)cccc2F)on1)N1CCN(C2CCCCC2)C(=O)C1 | -4 | 11 | 10 | 3 | -4%
COc1ccc(C(=O)COc2ccccc2N2C(=O)C3C4C=CC(C4)C3C2=O)cc1 (configuration not stated) | -6 | 4 | 2 | 5 | 1%
CCCCCCN1C2=NCCCN2c2ccccc21 | -80* | · | 4 | · | ·
COc1ccc(CCc2nnc(CCC(=O)N(C)Cc3ccncc3C)o2)cc1 | -72* | -1 | 1 | 2 | -2%
CC(OC(=O)CC1CCCCC1)C(=O)Nc1ccc(F)cc1 (configuration not stated) | -7 | -15 | 3 | 83* | ·
CN(Cc1c(C(=O)N/N=C/c2c(F)cccc2Cl)nnn1-c1nonc1N)C1CCCCC1 | 2 | · | -5 | · | ·
COc1ccc(NC(=O)CN(c2ccc(F)cc2)S(=O)(=O)c2ccccc2)c(OC)c1 | 0 | 1 | -8 | 5 | -14%
O=C([O-])c1ccccc1-[n+]1c(-c2ccccc2)cc(-c2ccccc2)cc1-c1ccccc1 | -20 | -34 | 7 | -7 | ·
O=C(NNc1cc(N2CCCC2)nc(N2CCCC2)n1)c1ccc([N+](=O)[O-])cc1 | -90* | 5 | -41 | -1 | 18%
CCc1nc(Nc2ccccc2)c2oc3ccccc3c2n1 | -31 | -7 | -11 | 84* | 10%
SMILES | KCNH2 3.1 block | TRPV1 PAM | KCNH2 WT inh | TRPV1 agonist | MBNL1 CUG block
Cc1cc(C)n(CCCN2CCC(C(=O)Nc3cccc(-c4cccc(F)c4)c3)CC2)n1 | -102* | 6 | -105* | 2 | 0%
C=CCOc1ccc(C2NC(=O)c3ccccc3O2)cc1OCC (configuration not stated) | -9 | ? | -3 | -6 | -6%
CCOc1ccc(/C=N/NC(=O)c2nnn(-c3nonc3N)c2CN(C)C2CCCCC2)cc1 | -26 | -4 | -102* | 0 | -1%
O=C(CC1CCCC1)N1CCCC(Nc2cccc(F)c2)C1 (configuration not stated) | -6 | -11 | -6 | 84* | 6%
Oc1ccc(-c2nccs2)cc1 | -120* | · | 16 | · | ·
Cc1nc(N2CCN(Cc3ccc4c(c3)OCO4)CC2)c2cc(-c3ccccc3)sc2n1 | -21 | -1 | 13 | 3 | 12%
Cc1ccc(S(=O)(=O)N2CCOC2CNC(=O)C(=O)NCC(C)C)cc1 (configuration not stated) | -9 | -7 | 2 | -2 | 1%
Cc1ccc(Cl)c(OCCCN(C)Cc2ccccc2)c1 | -10 | -7 | -70* | 28 | -12%
CSCCC1NC(=O)N(CC(=O)Nc2ccc3c(c2)OCCO3)C1=O (configuration not stated) | 5 | · | 2 | · | ·
c1ccc(-c2cnn3c(-c4ccccc4)c(-c4ccccc4)nc3n2)cc1 | -89* | -3 | -135* | ? | -3%
COc1ccc(N2CCN(c3ccnc4cc(Cl)ccc34)CC2)cc1 | -81* | -20 | 7 | 10 | 27%
N#Cc1c(N2CCN(C(=O)c3ccccc3Cl)CC2)nc(-c2ccccc2)c2c1CCCC2 | -27 | 9 | -283* | 5 | -6%
COc1ccc(CCNC(=O)C2CC(=O)N(c3ccc(Br)cc3)C2)cc1OC (configuration not stated) | 1 | 0 | · | 5 | -7%
Cc1c(C(=O)OCC(=O)NCc2ccco2)cccc1[N+](=O)[O-] | -5 | -7 | -3 | 4 | ·
O=c1c2cc(NC(=S)NCCCN3CCC(Cc4ccccc4)CC3)ccc2nc2n1CCCCC2 | -72* | -3 | -29 | 1 | -3%
O=S1(=O)CC2N=C(N(Cc3ccc(F)cc3Cl)c3ccccc3F)SC2C1 (configuration not stated) | -11 | -6 | -90* | 4 | -7%
COc1ccc(CC(=O)Nc2oc(-c3ccccc3)c(-c3ccccc3)c2C#N)cc1OC | -18 | -3 | 4 | 84* | 0%
COc1ccc(S(=O)(=O)N(CC(=O)N/N=C/c2cccs2)c2cc(C)cc(C)c2)cc1OC | -95* | 8 | 1 | 1 | 19%
Cc1cccc(CCNS(=O)(=O)c2ccc(S(=O)(=O)N3CCCCC3)cc2)c1 | -12 | -1 | 3 | 14 | -2%
COc1ccccc1Cn1c(=S)[nH]c2cc(C(=O)NCC(OC)OC)ccc2c1=O | 7 | -4 | 8 | 6 | 6%
NS(=O)(=O)c1ccc(N=Nc2c(-c3ccccc3)[nH]n(-c3nc(-c4ccccc4)cs3)c2=O)cc1 | -84* | 1 | -33 | 1 | 5%
O=C(C[n+]1cccc(O)c1)NCc1ccc(Cl)cc1 | -11 | ? | -8 | -1 | 7%
CCC(=O)N(C)/C=C1\Sc2ccccc2C1=O | -10 | ? | -102* | 0 | 22%

Source: PubChem (National Center for Advancing Translational Sciences (NCATS))
